Bioassay records as filed in PubChem BioAssay.
TLR9-MyD88 block: inhibitors of human TLR9-MyD88 binding. inhibition, % at 4.98 µM. 0.21% of 340,000 active. CHO BLA complementation TLR9-MyD88, CCF4 FRET ratio. Q9NR96+Q99836. AID 504734;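 active means inhibition above the mean over all tested compounds plus 3 SD, cut at about 21% in these data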;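 further: 0% = DMSO only wells and 100% = clavulanate BLA inhibitor control wells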
Exocytosis inh: blocks lytic granule exocytosis | TALL-104 LAMP-1 surface exposure, flow cytometry; cells stimulated with thapsigargin and PMA | AID 651702 | inhibition, % at 10 µM | 0.66% of 360,000 active;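 active means inhibition above about 55%, limit read from the data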
PRMT1 inh: PRMT1 (human) inhibition, primary screen | recombinant PRMT1, activity-based probe fluorescence polarization | 1.3% of 370,000 active | inhibition, % at 2.79 µM;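 active means inhibition above about 21% made by adding two undisclosed values, limit read from the data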
NOD2 RIPK2 PPI: inhibitors of human NOD2-RIPK2 interaction; inhibition, % at 4.98 µM; 0.38% of 360,000 active; CHO BLA complementation NOD2-RIPK2, CCF4 ratio; O43353; in the data active means inhibition above about 21%;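 further: 0% = vehicle only and 100% = reference blocker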
ABHD5 PLIN5 PPI: ABHD5-PLIN5 protein interaction inhibition; 0.78% of 360,000 active; Q00G26+Q8WTS1; inhibition, % at 4 µM; Split G. princeps luciferase complementation, luminescence, 4 h;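 active means inhibition above the mean inhibition across every tested compound plus 3 SD, cut at about 22% in these data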;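 further: 0% = DMSO only wells and the 100% control is not disclosed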
Target sequence (Q00G26 whole entry, looked up): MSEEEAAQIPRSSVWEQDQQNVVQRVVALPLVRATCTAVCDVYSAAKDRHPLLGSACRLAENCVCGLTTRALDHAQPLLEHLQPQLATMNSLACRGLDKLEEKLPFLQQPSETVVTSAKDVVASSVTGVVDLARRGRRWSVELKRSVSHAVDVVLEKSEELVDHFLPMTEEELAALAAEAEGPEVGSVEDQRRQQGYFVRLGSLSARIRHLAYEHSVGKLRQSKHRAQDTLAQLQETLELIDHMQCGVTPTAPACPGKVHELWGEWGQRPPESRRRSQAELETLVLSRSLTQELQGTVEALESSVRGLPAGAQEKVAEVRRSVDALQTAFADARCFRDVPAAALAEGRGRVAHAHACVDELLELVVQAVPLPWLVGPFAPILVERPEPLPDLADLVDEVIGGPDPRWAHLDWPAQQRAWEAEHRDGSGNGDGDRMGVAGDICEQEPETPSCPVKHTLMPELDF
Target sequence (Q8WTS1 whole entry, looked up): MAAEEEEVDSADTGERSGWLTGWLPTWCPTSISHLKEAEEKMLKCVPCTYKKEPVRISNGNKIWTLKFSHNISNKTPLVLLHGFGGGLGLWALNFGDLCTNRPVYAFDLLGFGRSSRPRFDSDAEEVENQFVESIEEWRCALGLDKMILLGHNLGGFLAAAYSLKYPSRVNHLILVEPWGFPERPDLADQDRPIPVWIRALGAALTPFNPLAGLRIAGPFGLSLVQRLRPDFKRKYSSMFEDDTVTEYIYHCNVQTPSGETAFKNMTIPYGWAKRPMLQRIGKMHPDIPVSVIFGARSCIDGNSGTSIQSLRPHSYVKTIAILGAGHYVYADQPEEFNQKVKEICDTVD
TLR4-MyD88 BLA: inhibitors of human TLR4-MyD88 binding; 0.18% of 200,000 active; inhibition, % at 8.4 µM; AID 861; O00206+Q99836; HeLa CL3-4 TLR4/MyD88 BLA complementation, FRET ratio; in the data active means inhibition above about 25%;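 further: 0% = vehicle and 100% = reference inhibitor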
Starred values were filed as active, the others as inactive. An excerpt weighted towards active compounds, which were near 2.6% of everything screened.

Screening Fc1ccccc1N=C1NN=C(c2ccccc2)CS1 returned TLR9-MyD88 block -4.7, Exocytosis inh 2.7, PRMT1 inh 10.2, NOD2 RIPK2 PPI -8.8, ABHD5 PLIN5 PPI -8.2 and TLR4-MyD88 BLA -34.9.
Screening CCNC(=O)N1CCN(c2ccc(N3CCN(Cc4ccccc4)[C@@H](C)C3)c(C)c2)[C@H](C)C1 returned PRMT1 inh -0.4.
For O=C(CCN1CCCCC1)c1ccc2c(c1)OCCO2 the results were TLR9-MyD88 block 7.9, Exocytosis inh 37.9, PRMT1 inh 24.0*, NOD2 RIPK2 PPI -17.1, ABHD5 PLIN5 PPI 13.8 and TLR4-MyD88 BLA 7.0.
`Cc1ccc(C)c(OCCC(=O)N(C)CC(=O)Nc2c(C)cccc2C)c1` gave TLR9-MyD88 block -10.3, Exocytosis inh 3.3, PRMT1 inh -3.2, NOD2 RIPK2 PPI -11.3 and ABHD5 PLIN5 PPI 1.4.
Screening CCOC(=O)/C=C/C(=O)Nc1cccc([N+](=O)[O-])c1 returned TLR9-MyD88 block 5.4, Exocytosis inh 22.1, NOD2 RIPK2 PPI 9.2, ABHD5 PLIN5 PPI 43.6* and TLR4-MyD88 BLA 14.3.
Screening CCOc1ccc(/C=C/c2[nH]c(=O)[nH]c(=O)c2[N+](=O)[O-])cc1 returned TLR9-MyD88 block -7.9, Exocytosis inh -11.5, PRMT1 inh 2.9, NOD2 RIPK2 PPI 4.6 and ABHD5 PLIN5 PPI 3.2.
O=S(=O)(c1cccs1)N1CCCc2nc(-c3ccccc3)ccc21 was read as PRMT1 inh 1.7.
`Cc1cccc(NS(=O)(=O)c2ccc(NC(=O)CN(c3cc([N+](=O)[O-])ccc3C)S(C)(=O)=O)cc2)c1` gave TLR9-MyD88 block -0.4, Exocytosis inh 13.0, PRMT1 inh -0.6, NOD2 RIPK2 PPI -6.9, ABHD5 PLIN5 PPI 32.0* and TLR4-MyD88 BLA -7.0.
O=C(c1ccc(CS(=O)Cc2cccc(Cl)c2)o1)N1CCN(c2ccc(F)cc2)CC1 (configuration not stated) was read as TLR9-MyD88 block 2.7, Exocytosis inh 0.4, PRMT1 inh 2.8, NOD2 RIPK2 PPI 3.4 and ABHD5 PLIN5 PPI 9.3.
For COc1ccc([C@H]2[C@H](C(=O)OC(C)(C)C)N3N=Cc4ccccc4C3C23C(=O)c2ccccc2C3=O)cc1OC (some centres not stated) the results were TLR9-MyD88 block -11.5, Exocytosis inh 63.4*, NOD2 RIPK2 PPI 1.7, ABHD5 PLIN5 PPI -2.6 and TLR4-MyD88 BLA 2.9.
Screening NC(=S)NN=CCn1cc([N+](=O)[O-])c(=O)[nH]c1=O returned TLR9-MyD88 block 2.4, Exocytosis inh -4.0, PRMT1 inh 23.8*, NOD2 RIPK2 PPI -5.2 and ABHD5 PLIN5 PPI -2.9.
Screening CCOC(=O)c1c(-c2ccc(C)o2)csc1N returned TLR9-MyD88 block -3.9, Exocytosis inh 3.9, PRMT1 inh 8.8, NOD2 RIPK2 PPI 3.3, ABHD5 PLIN5 PPI 0.7 and TLR4-MyD88 BLA 7.2.
For CCCCNC(=O)C1=C(N)C(C(=O)Nc2ccc(C)c(S(=O)(=O)N3CCCCC3)c2)SC1=Nc1ccc(C)cc1C (configuration not stated) the results were TLR9-MyD88 block 7.3, Exocytosis inh -1.2, PRMT1 inh 1.7, NOD2 RIPK2 PPI 4.6, ABHD5 PLIN5 PPI 24.2* and TLR4-MyD88 BLA -3.8.
`N=C(N)SCP(=O)(c1ccccc1)c1ccccc1` gave TLR9-MyD88 block 0.8, Exocytosis inh -2.5, PRMT1 inh 67.8*, NOD2 RIPK2 PPI -16.2 and ABHD5 PLIN5 PPI 6.4.
For CCCCCCCCCCOC(=O)Cn1c(COc2ccc(OC)cc2)[n+](C)c2ccccc21 the results were TLR9-MyD88 block -5.9, Exocytosis inh 64.9*, NOD2 RIPK2 PPI 5.3 and ABHD5 PLIN5 PPI 18.1.
`O=C1OCCN1C(=O)[C@H]1[C@H](c2ccc(Cl)cc2)C(c2ccccc2)=NN1c1ccc(Br)cc1` gave TLR9-MyD88 block -8.7, Exocytosis inh -2.5, PRMT1 inh -3.4, NOD2 RIPK2 PPI 13.7 and ABHD5 PLIN5 PPI -7.7.
`Cc1ccc(CCNc2ccc3ccccc3c2)cn1` gave TLR9-MyD88 block 4.4, Exocytosis inh 33.9, PRMT1 inh 22.6*, NOD2 RIPK2 PPI 1.4, ABHD5 PLIN5 PPI -6.2 and TLR4-MyD88 BLA 14.2.
COc1ccc(C(C)=O)cc1Cn1c(C)c(C(=O)NCc2cccc(C(F)(F)F)c2)sc1=O was read as Exocytosis inh 16.0, PRMT1 inh 1.6, NOD2 RIPK2 PPI -7.2 and ABHD5 PLIN5 PPI 1.5.
